Experimental findings from PubChem BioAssay (EPA / NIEHS) are described below.

Test [1] in a line: ATG_CRE_CIS: Attagene CIS-FACTORIAL HepG2 Assay for human cAMP Responsive Element (CRE) binding protein 3 (AID 2282926). The conditions noted are these: HepG2 CRE cis-reporter, Attagene multiplexed mRNA; actives raise or lower the signal. An outline of the steps:
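Induced reporter mRNA from a CRE cis element, measured in HepG2 among many multiplexed units at 24 h. Detection used RT-PCR plus capillary electrophoresis of fluorescent fragments; DMSO served as negative control.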

The target in test [2] is CCAAT/enhancer-binding protein beta (Homo sapiens) (UniProt P17676). As to the kind of experiment: ATG_C_EBP_CIS: Attagene CIS-FACTORIAL HepG2 Assay for human CCAAT/Enhancer Binding Protein (C/EBP) beta (AID 2282927). The note with it: HepG2 Attagene cis-factorial transcription factor reporter; actives raise or lower the signal. An outline of the steps:
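Endogenous transcription factor activity in human liver HepG2 cells is inferred from induction of a CEBPB-linked reporter mRNA. Exposure lasts 24 h; activity is fitted in both directions relative to DMSO.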

The nature of test [3]: ATG_CMV_CIS: Attagene CIS-FACTORIAL HepG2 Assay for human CMV (Internal Marker) (AID 2282928).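 Note: endpoint acts as a background internal control marker rather than a target.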 The conditions noted are these: HepG2 CMV promoter reporter, transcription factor profiling; actives raise or lower the signal. An outline of the steps:
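Readout: fluorescent reporter cDNA fragments separated by capillary electrophoresis after RT-PCR and HpaI cut. Cells: HepG2 carrying transfected cis-promoter reporter constructs, dosed 24 h. Endpoint serves as background internal-marker control, fit bidirectionally versus DMSO.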

The nature of test [4]: ATG_DR4_LXR_CIS: Attagene CIS-FACTORIAL HepG2 Assay for human Liver X Receptor (LXR), DR4 submotif (AID 2282929). The conditions noted are these: HepG2 Attagene DR4 cis-reporter, mRNA transcription; actives raise or lower the signal. Put shortly:
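After transient transfection with multiplexed cis-promoter reporter units, HepG2 cells received test chemicals for 24 h. Reporter mRNA induction, detected by fluorescence after RT-PCR and capillary electrophoresis, was scored relative to DMSO.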

Test [5] addresses Aryl hydrocarbon receptor (Homo sapiens) (UniProt P35869). As to the kind of experiment: ATG_Ahr_CIS: Attagene CIS-FACTORIAL HepG2 Assay for human Aryl Hydrocarbon Receptor (Ahr) (AID 2282930). The conditions noted are these: HepG2 AhR cis-factorial reporter transcription; actives raise or lower the signal. An outline of the steps:
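Transient MRTU transfection of HepG2 → 24 h compound exposure → total RNA, oligo(dT) RT → PCR, 6-FAM extension, HpaI cut → CE fluorescence. DMSO = baseline; bidirectional curve fit.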

Test [6] is described as follows: ATG_AP_1_CIS: Attagene CIS-FACTORIAL HepG2 Assay for human Activator Protein 1 (AP-1) (AID 2282931). The conditions noted are these: HepG2 Attagene cis-factorial AP-1 reporter mRNA; actives raise or lower the signal. Put shortly: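 After 24 h incubation with test chemical, RNA from transfected HepG2 cells was reverse-transcribed, amplified, fluorescently labelled and digested before capillary electrophoresis. Reporters were driven by cis-regulatory promoters; activity fitted bidirectionally versus DMSO.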

Test [7] is described as follows: ATG_AP_2_CIS: Attagene CIS-FACTORIAL HepG2 Assay for human Activator Protein 2 (AP-2) (AID 2282932). The note with it: HepG2 AP-2 cis-reporter, Attagene transcription factor profiling; actives raise or lower the signal. Put shortly: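 Endogenous transcription factor activity is reported through transfected multiplex reporter constructs in HepG2, after 24 h of compound exposure. Transcripts were quantified by RT-PCR and capillary electrophoresis of fluorescent fragments. Bidirectional fit against DMSO.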

Test [8] in a line: ATG_BRE_CIS: Attagene CIS-FACTORIAL HepG2 Assay for human Bone Morphogenetic Protein (BMP) Response Element (BRE) (AID 2282933). The note with it: HepG2 BMP response element reporter, Attagene transcription factor profiling; actives raise or lower the signal. An outline of the steps: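 Endogenous transcription factor activity read in transiently transfected HepG2 cells after 24 h chemical exposure. Bidirectional curve fitting against DMSO; readout is reporter transcript level by RT-PCR with capillary electrophoresis of labelled products.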

The target in test [9] is Retinoic acid receptor alpha (Homo sapiens) (UniProt P10276). As to the kind of experiment: ATG_DR5_RAR_CIS: Attagene CIS-FACTORIAL HepG2 Assay for human Retinoic Acid Receptor Alpha (RARE), DR5 submotif (AID 2282934).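 For AC50: reporter responds to endogenous RAR alpha beta and gamma in HepG2 not RARA alone.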 The conditions noted are these: HepG2 Attagene cis-factorial RARE DR5 reporter, mRNA; actives raise or lower the signal. An outline of the steps: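 Transient MRTU transfection of HepG2; 24 h compound treatment; TriZol RNA, oligo(dT) RT, PCR, FAM labelling, capillary electrophoresis. Bidirectional fit vs DMSO. Endogenous TF activity at DR5 RARE.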
Chain of Retinoic acid receptor alpha (Homo sapiens) (P10276 whole entry, looked up): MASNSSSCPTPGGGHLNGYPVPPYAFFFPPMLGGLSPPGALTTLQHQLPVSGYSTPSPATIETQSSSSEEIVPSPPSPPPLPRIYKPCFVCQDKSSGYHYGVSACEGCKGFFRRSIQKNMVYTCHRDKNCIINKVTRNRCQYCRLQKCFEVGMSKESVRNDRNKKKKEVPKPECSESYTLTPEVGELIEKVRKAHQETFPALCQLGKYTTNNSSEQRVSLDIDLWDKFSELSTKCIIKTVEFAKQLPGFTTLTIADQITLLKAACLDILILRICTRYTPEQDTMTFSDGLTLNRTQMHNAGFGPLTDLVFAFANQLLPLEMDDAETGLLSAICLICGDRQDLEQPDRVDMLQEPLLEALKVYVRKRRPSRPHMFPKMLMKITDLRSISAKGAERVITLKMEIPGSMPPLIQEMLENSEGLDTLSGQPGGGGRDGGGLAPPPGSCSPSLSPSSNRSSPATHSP

“And” between values parts separate entries of the source, which are not always exact repeats. Identical values can stand only once. Some compounds were tested as several samples or in several runs, with calls that do not always agree. The source made the active and inactive calls. Rule for the calls: active = hit-call score of the fitted dose curve at least 0.9, where 1 is the maximum; inactive = score below 0.9.

Chain of Aryl hydrocarbon receptor (Homo sapiens) (P35869 whole entry, looked up): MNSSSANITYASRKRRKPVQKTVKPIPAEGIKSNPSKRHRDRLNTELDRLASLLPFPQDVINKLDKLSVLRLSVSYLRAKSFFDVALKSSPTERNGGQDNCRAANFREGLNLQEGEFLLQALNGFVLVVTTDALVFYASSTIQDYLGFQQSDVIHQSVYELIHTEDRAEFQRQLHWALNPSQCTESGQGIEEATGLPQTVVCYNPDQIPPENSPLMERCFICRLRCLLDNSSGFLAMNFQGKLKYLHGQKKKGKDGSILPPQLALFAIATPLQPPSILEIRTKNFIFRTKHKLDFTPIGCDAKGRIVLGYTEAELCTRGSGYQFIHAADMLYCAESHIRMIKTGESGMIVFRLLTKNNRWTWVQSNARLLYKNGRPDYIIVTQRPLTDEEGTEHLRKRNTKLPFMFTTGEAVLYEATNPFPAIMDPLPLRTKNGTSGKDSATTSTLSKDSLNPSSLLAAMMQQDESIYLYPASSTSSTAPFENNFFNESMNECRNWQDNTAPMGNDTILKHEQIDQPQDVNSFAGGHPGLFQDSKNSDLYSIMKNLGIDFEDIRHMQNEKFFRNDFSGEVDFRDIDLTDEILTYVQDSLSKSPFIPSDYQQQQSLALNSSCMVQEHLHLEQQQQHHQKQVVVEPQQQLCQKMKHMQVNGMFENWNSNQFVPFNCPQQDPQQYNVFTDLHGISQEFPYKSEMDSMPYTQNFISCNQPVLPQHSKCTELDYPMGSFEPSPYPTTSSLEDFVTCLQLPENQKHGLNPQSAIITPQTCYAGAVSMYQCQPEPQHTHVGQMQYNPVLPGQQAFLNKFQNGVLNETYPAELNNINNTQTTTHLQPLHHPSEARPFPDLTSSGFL
Chain of CCAAT/enhancer-binding protein beta (Homo sapiens) (P17676 whole entry, looked up): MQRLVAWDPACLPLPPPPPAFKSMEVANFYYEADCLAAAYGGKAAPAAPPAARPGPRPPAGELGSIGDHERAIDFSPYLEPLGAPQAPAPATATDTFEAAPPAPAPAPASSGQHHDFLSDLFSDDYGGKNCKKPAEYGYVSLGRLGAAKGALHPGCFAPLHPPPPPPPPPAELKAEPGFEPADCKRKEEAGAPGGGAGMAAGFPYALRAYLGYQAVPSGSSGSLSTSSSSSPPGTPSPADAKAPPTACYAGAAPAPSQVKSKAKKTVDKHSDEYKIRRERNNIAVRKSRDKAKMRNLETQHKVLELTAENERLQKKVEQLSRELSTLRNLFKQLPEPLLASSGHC

Take `NC(=O)N1C(=O)C(C(=O)c2cc(Cl)cs2)c2cc(F)c(Cl)cc21` (stereo not drawn): the result in test [1], in test [2], in test [3], in test [4], in test [5] and in [6] was inactive. The compound was classed as inactive in test [7], in test [8] and in [9].

As to `CCCCC[C@H](O)CC(=O)CCc1ccc(O)c(OC)c1`, the result in test [1], in test [2], in test [3], in test [4], in [5] and in test [6] was inactive. Also, the outcome in [9] was inactive. Moreover, the AC50 in test [7] is 79.2 µM (active).

As to `CCCCOCCO`, the result in [2], in test [3], in [4], in [5], in test [6] and in test [7] was inactive. In addition, the result in test [9] was inactive.

Turning to `CCCCCCCCCCCCCC[N+](C)(C)C`, the result in [2], in [3], in test [4], in [5], in test [7] and in test [9] was inactive. Moreover, the AC50 in test [3] was 15.2 µM (active); in test [4], 16.6 µM (active); in [6], 6.78 µM (active) and 7.32 µM (active); in test [8], 13.1 µM (active) and 4.06 µM (active).

For the compound `FC(F)(I)C(F)(F)C(F)(F)C(F)(F)C(F)(F)C(F)(F)I`, the call in test [1], in [2], in [4], in test [5], in [6] and in test [7] was inactive. Besides, the outcome in test [9] was inactive. Besides, in test [3], the half-maximal activity concentration (AC50) was 9.48 µM (active).

As for `CCCCC(CC)COC(=O)CCCCC(=O)OCc1ccccc1` (stereo not drawn), the outcome in [2], in [3], in [4], in test [5], in [6] and in test [7] was inactive. Moreover, the compound was called inactive in test [8] and in test [9].

As to `CC(O)C(=O)O` (stereo not drawn), the compound was called inactive in test [1], in test [2], in [3], in test [4], in [5] and in test [6]. The result in test [7] and in test [9] was inactive.

In the case of `COc1ccc([N+](=O)[O-])cc1N`, the call in [1], in test [2], in test [3], in [4], in [5] and in test [6] was inactive. Also, the compound was classed as inactive in test [7] and in [9].

On to `CCCCCCCCCCCCc1ccccc1S(=O)(=O)O`, for which the outcome in [2], in [3], in [4], in [5], in test [6] and in test [7] was inactive. Besides, the call in [8] and in [9] was inactive.

As for `CC(C)CCCCCCOC(=O)CCCCC(=O)OCCCCCCC(C)C`, the result in [2], in test [3], in [4], in [6], in test [7] and in test [8] was inactive. For the same compound, in [9], the compound was called inactive. The AC50 in test [5] is 60.3 µM (active).

Consider `OCCC(F)(F)C(F)(F)C(F)(F)C(F)(F)C(F)(F)C(F)(F)F`, for which the concentration at half-maximal activity (AC50) in [2] is 146 µM (active); in test [3] it was 145 µM (active); in [4] it was 182 µM (active); in test [6], 77.3 µM (active). Further, the outcome in [2], in test [3], in test [4], in test [5], in test [6] and in [7] was inactive. The compound was called inactive in [8] and in test [9].

As for `CC(=O)NC1(c2cccc(F)c2)CCN(CC[C@@]2(c3ccc(Cl)c(Cl)c3)CN(c3ccccc3)C(=O)CO2)CC1`, the concentration at half-maximal activity (AC50) is 46.6 µM (active) in test [1]; 54.7 µM (active) in [2]; 45.2 µM (active) in [3]; 37.2 µM (active) in [4]; 14.5 µM (active) in [6]; 62 µM (active) in test [9]. Besides, the outcome in test [5] and in test [7] was inactive.

For the compound `C#C[C@]1(O)CC[C@H]2[C@@H]3CCC4=CC(=O)CC[C@@H]4[C@H]3CC[C@@]21C`, the outcome in [2], in test [3], in [5], in test [6], in test [7] and in test [8] was inactive. Besides, the result in [9] was inactive. Besides, the AC50 in test [5] is 71.5 µM (active) and 50 µM (active).

Take `CC[C@H](C)[C@@H](C(=O)O)n1sc2ccccc2c1=O`: the outcome in test [2], in [3], in test [4], in test [5], in test [6] and in test [7] was inactive. The compound was classed as inactive in [8] and in [9].

Take `Cc1ccc(S(=O)(=O)O)c(C)c1`: the result in test [2], in test [3], in [4], in [5], in [6] and in test [7] was inactive. Besides, the compound was classed as inactive in test [8].

Regarding `CN1CCC[C@H]1c1cccnc1`, the outcome in test [2], in test [3], in test [4], in [5], in test [6] and in [7] was inactive. For the same compound, the compound was classed as inactive in test [8].

Turning to `CC(O)CO` (stereo not drawn), the outcome in test [2], in test [3], in [4], in [5], in [6] and in test [7] was inactive. Also, in [9], the outcome was inactive.

On to `CCc1nn(C2CCCCC2)c2cc(C3(C#N)CCC(C(=O)O)CC3)ccc12` (stereo not drawn), for which the result in test [2], in test [3], in test [5], in test [6] and in [7] was inactive. The AC50 was 129 µM (active) in test [4] and 0.941 µM (active) in test [9].

Regarding `c1ccc2c(c1)Cc1ccccc1-2`, the result in test [2], in [3], in test [4], in test [5], in test [6] and in test [7] was inactive. Moreover, in test [9], the outcome was inactive.
